Laboratory results as given in paper PMC4336329 (PLoS ONE, 2015).
Out of some 310,000 compounds screened, about 2,200 (0.71%) showed an effect of 50% or more. Effects have a minus sign here. This excerpt belongs to a sample that is enriched for strong results.

Each molecule was assayed against human ether-à-go-go-related gene (hERG) potassium channel (human, UniProt Q12809) (assay: primary screen, population patch clamp on CHO cells stably expressing hERG; higher = less effect of the substance).
Sequence of human ether-à-go-go-related gene (hERG) potassium channel (Q12809 whole entry, looked up): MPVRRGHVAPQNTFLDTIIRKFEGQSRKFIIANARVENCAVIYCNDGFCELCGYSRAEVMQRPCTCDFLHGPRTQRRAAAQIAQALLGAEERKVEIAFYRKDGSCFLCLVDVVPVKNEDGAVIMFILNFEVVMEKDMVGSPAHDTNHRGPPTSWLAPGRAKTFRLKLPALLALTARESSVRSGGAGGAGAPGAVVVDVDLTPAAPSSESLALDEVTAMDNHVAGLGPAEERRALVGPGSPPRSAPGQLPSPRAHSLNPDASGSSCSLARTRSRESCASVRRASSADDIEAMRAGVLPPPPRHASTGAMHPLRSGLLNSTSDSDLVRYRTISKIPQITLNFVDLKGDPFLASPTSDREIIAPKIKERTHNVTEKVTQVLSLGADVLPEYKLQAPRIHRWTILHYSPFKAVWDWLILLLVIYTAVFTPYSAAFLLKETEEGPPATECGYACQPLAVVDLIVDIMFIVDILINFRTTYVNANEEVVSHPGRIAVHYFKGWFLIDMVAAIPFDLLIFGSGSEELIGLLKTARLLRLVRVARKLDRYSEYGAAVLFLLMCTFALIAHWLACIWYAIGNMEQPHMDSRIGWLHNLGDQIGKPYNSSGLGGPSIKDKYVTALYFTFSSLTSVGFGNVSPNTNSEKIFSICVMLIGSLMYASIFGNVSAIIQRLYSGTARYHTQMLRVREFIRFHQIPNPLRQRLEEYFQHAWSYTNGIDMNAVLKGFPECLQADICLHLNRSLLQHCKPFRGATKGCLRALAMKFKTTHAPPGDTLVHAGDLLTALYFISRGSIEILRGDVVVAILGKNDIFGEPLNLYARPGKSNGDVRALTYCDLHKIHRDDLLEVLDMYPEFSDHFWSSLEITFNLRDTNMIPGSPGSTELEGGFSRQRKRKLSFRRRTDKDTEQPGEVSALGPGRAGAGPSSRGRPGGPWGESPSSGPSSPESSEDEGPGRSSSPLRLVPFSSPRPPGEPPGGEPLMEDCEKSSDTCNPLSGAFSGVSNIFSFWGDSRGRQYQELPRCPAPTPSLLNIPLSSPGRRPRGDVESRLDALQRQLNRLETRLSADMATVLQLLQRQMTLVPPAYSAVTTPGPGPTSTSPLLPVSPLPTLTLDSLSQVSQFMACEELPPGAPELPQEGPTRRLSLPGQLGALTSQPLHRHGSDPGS

Row | Compound | hERG current change (%, negative = inhibition) at 1uM
1 | Cc1cccc2cc(CN(Cc3ccc(F)cc3)C(=O)C(F)(F)F)c3nnnn3c12 | 30.5%
2 | COc1ccc(/C=N/N2CCN(C3c4ccccc4-c4ccccc43)CC2)cc1OC | 12.9%
3 | CN(CCOc1ccccc1)C(=O)C1CCC(=O)N(CCc2ccc(Cl)cc2)C1 (stereo not shown) | -51.2%
4 | O=C(O)CCN1C(=O)c2ccccc2C1=O | 19.2%
5 | Cl.O=C(c1ccco1)N1CCN(CCOc2ccc(F)cc2)CC1 | -0.809%
6 | O=C(O)c1cc(NC(=O)c2ccc3c(c2)C(=O)N(Cc2ccccc2)C3=O)cc(C(=O)O)c1 | 11.7%
7 | Cc1cccc(C)c1NC(=S)NN(Cc1ccccc1)c1ccccc1 | 10.3%
8 | Cc1ccc([N+](=O)[O-])c(OCCCN2CCC(Cc3ccccc3)CC2)c1.O=C(O)C(=O)O | -95.8%
9 | Cc1cccc(N2CCN(C(=O)c3cc4c(=O)[nH]c5ccccc5c4n3C)CC2)c1C | 11.2%
10 | Cc1c(Cl)c(C(=O)Nc2nc3ccccc3n2CCN2CCCCC2)nn1C | -61.5%
11 | COc1cc(NC(=O)C/C(C)=N/NC(=O)C2CCCCC2)c(OC)cc1Cl | 14.8%
12 | CC(C)CCNC(=O)Cc1csc(-c2ccccc2)n1 | 6.54%
13 | Cc1ccc(OCCC(=O)OCC(=O)c2c(N)n(CC(C)C)c(=O)n(C)c2=O)cc1 | -42.3%
14 | CCCCC(=O)N1CCN(c2ccc(OC)cc2[N+](=O)[O-])CC1 | -54.5%
15 | CCn1cc(C(=O)N2CCC3(CC2)OCCO3)c(=O)c2cc(S(=O)(=O)N3CCCC3)ccc21 | 15.9%
16 | COc1ccc(-c2nnnn2C(C)C)cc1 | 11.1%
17 | O=S(=O)(Nc1nc(-c2ccccc2)cs1)c1cccc(C(F)(F)F)c1 | 10.5%
18 | O=C(NC1CCCCC1)C(c1ccncc1)N(C(=O)Cn1nnc(-c2cccs2)n1)C1CCCC1 (stereo not shown) | -4.68%
19 | Cc1ccc(-c2cc(C(=O)NCCc3ccccn3)c3ccccc3n2)c(C)c1 | -13.8%
20 | Cn1cc([N+](=O)[O-])c(C(=O)NC2CCCCCC2)n1 | 15.5%
21 | O=C(N/C(=C\c1cccc([N+](=O)[O-])c1)C(=O)N1CCOCC1)c1ccc([N+](=O)[O-])cc1 | -2.31%
22 | Cc1cc(C)c2cc(CN(Cc3ccc4c(c3)OCO4)Cc3nnnn3Cc3ccco3)c(=O)[nH]c2c1 | 10.8%
23 | CC(C)C[C@@H](C(=O)NC1CCN(Cc2ccccc2)CC1)N1C(=O)N2CCc3c([nH]c4ccccc34)[C@@]2(C)C1=O | -12.1%
24 | O=C(CSc1nc(C2CC2)n(-c2ccccc2)n1)NCc1ccco1 | -3.27%
25 | CCC1CCCCN1CCCCOc1cccc(Cl)c1.O=C(O)C(=O)O (stereo not shown) | -55.6%

Row | Compound | hERG current change (%, negative = inhibition) at 1uM
26 | O=C(c1nn(Cc2ccccc2)c(=O)c2ccccc12)N1CCN(c2ccccn2)CC1 | -14.5%
27 | CCOc1ccc(C(=S)N2CCN(C)CC2)cc1 | -84.3%
28 | O=C(CCS(=O)(=O)c1cccs1)Nc1ccc(C(=O)NC2CCN(Cc3ccccc3)CC2)cc1 | 7.84%
29 | CCOC(=O)N1CCN(C(=O)CSCC(=O)Nc2nc(-c3ccc(C)cc3)cs2)CC1 | 1.87%
30 | C=CCc1ccccc1OCC(O)CN1CCN(c2ccccc2F)CC1.Cl (stereo not shown) | -0.42%
31 | Cc1ccc2c(c1)NC(=O)C(CC(=O)NCCCN1CCCC1)O2 (stereo not shown) | 12.4%
32 | Cc1cc(=O)n(C)c(=O)n1CCCCOc1cccc([N+](=O)[O-])c1 | 9.25%
33 | CCOC(=O)N1CCN(c2cc(=O)n(-c3ccc(C)cc3)c(=O)[nH]2)CC1 | -8.88%
34 | CC1CCCC(NC(=O)CSc2nnnn2C)C1C (stereo not shown) | 13.2%
35 | Cl.O=C(CCN1CCN(C/C=C/c2ccccc2)CC1)Nc1ccccc1Cl | -47.6%
36 | O=C(COc1ccc(-n2cnnn2)cc1)N1CCN(c2ccc(F)cc2)CC1 | -60.3%
37 | CCC(=O)/C=C1/Sc2ccccc2N1CC | 10.1%
38 | Cl.O=C(COc1ccccc1F)NC1CCN(Cc2ccccc2)CC1 | -3.6%
39 | CN(C)c1ccc(NS(=O)(=O)c2ccc(Cl)cc2)cc1 | 6.28%
40 | CC(=O)Oc1ccc2c3c(c(=O)oc2c1C)CCCC3 | 15.5%
41 | COc1ccc(CCNC(=O)c2cc3c(=O)n4ccccc4nc3n(C3CCCCC3)c2=N)cc1OC | -61.9%
42 | Cc1cc(Cl)ccc1OCCCC(=O)N1CCN(C(=O)c2ccco2)CC1 | -59.1%
43 | OCC1(CCOc2ccccc2)CCN(Cc2ccncc2)CC1 | -0.954%
44 | O=C(CCCN1C(=O)/C(=C\c2cccs2)SC1=S)NNC(=O)c1ccncc1 | 4.39%
45 | CN(C)S(=O)(=O)N1CCN(c2ccnc3cc(Cl)ccc23)CC1 | -65.6%
46 | CCOC(=O)C1(CCc2ccccc2)CCN(C(=O)C2CCOCC2)CC1 | -21.2%
47 | COc1ccc(NC(=O)N2CCN(c3ccc([N+](=O)[O-])cc3)CC2)cc1 | -14.2%
48 | N#Cc1ccc(C2=CC(=O)C[C@H](c3ccc(F)cc3)C2)cc1 | -61.4%
49 | COc1cccc(C(C(=O)NCC2CCCO2)N(CC2CCCO2)C(=O)CN2C(=O)c3ccccc3S2(=O)=O)c1 (stereo not shown) | 12.5%
50 | O=C(Nc1ccccc1)N1CCCc2ccccc21 | -28.2%

Row | Compound | hERG current change (%, negative = inhibition) at 1uM
51 | O=C(NCCc1ccccc1)/C(=C\c1ccc([N+](=O)[O-])cc1)NC(=O)c1ccco1 | -59%
52 | O=C(NNC(=O)c1cccs1)c1ccccc1 | 5.51%
53 | CC12CCC(=O)N1C(C(=O)Nc1cccc(S(=O)(=O)N3CCCCCC3)c1)CS2 (stereo not shown) | -29.7%
54 | C[N+](C)(C)CCN(Cc1ccc(Cl)cc1)c1ccccn1.[I-] | 6.09%
55 | COc1cccc(CC2(CO)CCCN(C/C=C/c3ccccc3OC)C2)c1 (stereo not shown) | -32.8%
56 | CCNc1nc(N2CCCC2)nc(N2CCCC2)n1 | 0.687%
57 | O=C(COc1ccccc1)N1CCN(C(=O)c2ccc([N+](=O)[O-])cc2)CC1 | -19%
58 | CN(C)CCCn1c(SCC(=O)Nc2nc(-c3cccc(Br)c3)cs2)nc2ccccc2c1=O | -3.37%
59 | CCOc1ccc(CN2CCN(Cc3cnc(N4CCOCC4)s3)CC2CCO)cc1 (stereo not shown) | -19.2%
60 | COCCNC(=S)NC1CC2CCCC(C1)N2Cc1cccs1 (stereo not shown) | -1.25%
61 | CC(C)CCN1C(Nc2ccccc2)=NC[C@@H]1Cc1ccccc1 | -15%
62 | COC(=O)c1ccc(CN2CCC(CO)(Cc3ccc(OC)cc3)CC2)cc1 | -35.1%
63 | CCOc1ccc(CN2CCN(Cc3cccn3-c3nccs3)CC2CCO)cc1 (stereo not shown) | -84%
64 | N=c1c(C(=O)NCc2ccccc2)cc2c(=O)n3ccccc3nc2n1CCCN1CCOCC1 | -80.7%
65 | CC12CCC(=O)N1C(C(=O)OCC(=O)Nc1cccc(S(=O)(=O)N3CCCCCC3)c1)CS2 (stereo not shown) | -51.9%
66 | COc1ccc(CCn2c(=N)c(C(=O)NC3CCCC3)cc3c(=O)n4ccccc4nc32)cc1 | -89.2%
67 | CCOC(=O)c1c(NCc2ccccc2)n[nH]c1C | 4.96%
68 | Cc1ccc(NC(=S)NCCN(C2CCCCC2)C2CCCC2)cc1 | -10.5%
69 | COc1cc(C)ccc1OCCCOc1ccccc1Br | 12.3%
70 | Cc1cc(N2CCCC2)ccc1C=C(C#N)C#N | 1.28%
71 | CCOC(=O)c1ccc(NC(=O)c2nc[nH]c2C(=O)NCCCNC(=O)c2[nH]cnc2C(=O)Nc2ccc(C(=O)OCC)cc2)cc1 | 13.8%
72 | N#Cc1ccc(OCC(O)CN2CCN(CC(O)COc3ccc(C#N)cc3)CC2)cc1 (stereo not shown) | -91.3%
73 | CN(C)CCCN(C(=O)COc1ccc(Cl)cc1)c1nc2c(F)cccc2s1.Cl | -16.9%
74 | COc1ccc(-c2n[nH]c(=S)n2-c2ccc(Br)cc2)cc1OC | 16.7%
75 | COc1cc(OC)cc(C(=O)N2CCC(C(=O)Nc3ccc4c(c3)OCCO4)CC2)c1 | 12.5%

Row | Compound | hERG current change (%, negative = inhibition) at 1uM
76 | COc1ccc(CNC(=O)CCC(=O)N2CC(C)Oc3ccccc32)cc1 (stereo not shown) | -0.874%
77 | COc1ccc(CCn2c(=N)c(C(=O)NCCN3CCOCC3)cc3c(=O)n4ccccc4nc32)cc1OC | 10.4%
78 | COc1ccc(/C=C(/NC(=O)c2ccc(Br)cc2)C(=O)N2CCOCC2)cc1 | 7.06%
79 | OCC1(Cc2ccccc2)CCN(CCCC2CCCC2)CC1 | -79%
80 | COc1ccc(NC(=O)CN2CCN(CC(=O)Nc3ccccc3Cl)CC2)c(OC)c1 | -48%
81 | COc1ccc(CCNC(=O)c2cc3c(=O)n4cccc(C)c4nc3n(Cc3ccco3)c2=N)cc1OC | -21.8%
82 | CCN(CC)CCCNC(=O)COc1ccc2oc3c(c2c1)CCCC3.Cl | 6.07%
83 | CCCCCC(=O)Nc1cccc(-c2nc3ncccc3o2)c1 | 0.93%
84 | CC(C)CNC(=O)CSc1nnc(-c2ccccn2)n1Cc1ccccc1 | 7.89%
85 | CCN(CC)c1ccc(C(=O)c2ccccc2C(=O)O)c(O)c1 | 11.7%
86 | O=C(Nc1ccccn1)c1cc2ccccc2o1 | 9.79%
87 | Cl.c1ccc2c(c1)N1CCCN=C1N2CCN1CCCCC1 | -26.2%
88 | CCOC(=O)CSc1nc2c(c(=O)[nH]c(=O)n2C)n1C/C=C(/C)Cl | -7.88%
89 | CCOc1ccccc1NC(=O)CSc1nnc(-c2ccco2)o1 | 8.2%
90 | COC(=O)C1=C(C(=O)OC)SC2(S1)C(C(=O)OC)=C(C(=O)OC)SC1=C2c2cc(C)ccc2NC1(C)C | 11%
91 | CCOC(=O)c1cc2c(=O)n3cccc(C)c3nc2n(CCCOC)c1=NC(=O)c1cccnc1 | -65.4%
92 | COc1ccc(-c2cc(-c3ccco3)[nH]c(=O)c2C#N)cc1OC | 13.5%
93 | CN(C)CCCNC(=O)/C(=C/c1ccc(-c2ccc([N+](=O)[O-])cc2)o1)NC(=O)c1ccccc1 | -52.5%
94 | COc1ccc(C)cc1NC(=O)COC(=O)C1CC1 | 6.74%
95 | COc1ccc(C(=O)c2coc3ccc(O)c(CN4CCCCC4)c23)cc1 | -61.4%
96 | Cc1nc2c(ccc3nc(NC(=O)c4ccc5c(c4)OCCO5)sc32)s1 | -86.6%
97 | Cc1ccc2nsnc2c1NC(=O)c1cccnc1Cl | 15.1%
98 | COc1ccc(Cl)cc1NC(=O)[C@@]1(CC(=O)O)CC(/C=C/c2ccccc2)=NO1 | 12.8%
99 | COC/C=C/C1=CC2=CC(=O)C(C)(OC(=O)c3cnc4ccccc4n3)C(=O)C2=CN1C1CCCCC1 (stereo not shown) | 9.88%
100 | NC(=O)CCCn1c(C(=O)c2ccc(Cl)cc2)c2ccc(C(F)(F)F)cc2[n+]1[O-] | -80.1%
